# Source: PubChem BioAssay (NCATS)
# Inconclusive results are not listed. Activity calls are given as the source filed them. Unless noted, the rule behind the calls is not given here.
# Experiment: qHTS profiling of the MIPE4 collection as inhibitors of Plasmodium falciparum (HB3) proliferation (AID 743347);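 note: plate controls were DMSO vehicle wells for no effect and artemisinin wells for full effect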
# Details: P. falciparum HB3 in erythrocytes, SYBR Green DNA, 72 h; at 28.5 µM (top of the series) unless noted
# How it was run: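 Erythrocytes infected with P. falciparum (0.3% parasitemia, 2.5% hematocrit) incubated with compounds 72 h at 37 C, 5% CO2. Lysis with saponin/Triton buffer containing SYBR Green I, overnight at room temperature in the dark; DNA fluorescence (485/535 nm) normalised to 0.29 uM artemisinin and DMSO.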
row,SMILES,"growth, % of control [%]"
1,CC1(C)CC(O)CC(C)(C)N1[O],60.2
2,O=c1[nH]c(=O)n([C@H]2C[C@@H](O)[C@@H](CO)O2)cc1C=CBr,652
3,C[C@H](CCC(=O)O)[C@H]1CC[C@H]2[C@H]3[C@@H](CC[C@]12C)[C@@]1(C)CC[C@@H](O)C[C@H]1C[C@@H]3O,23.1

# Experiment: qHTS for Inhibitors of the Functional Ribonucleoprotein Complex (vRNP) of Lassa (LASV) Arenavirus: LASV Primary Screen - GLuc reporter signal (AID 1347082; calls by dose curve; tested in HEK293 reporter line; note: nearly all actives have a fitted effect of over 60% in size; note: potency is the fitted concentration of half-maximal effect; for activity change, negative = inhibition: % is set by controls: 0 for no effect and ±100 for the full control effect)
# Details: LASV minigenome vRNP, Gaussia luciferase reporter; series mostly up to 57.5 µM; activity change, negative = inhibition: at the top concentration
SMILES,Potency,"activity change, negative = inhibition"
Oc1ccc(-c2ccc(-c3cc(Nc4cccc(CNC5CC5)c4)n[nH]3)cc2)c(O)c1,24.3 µM (active),–
CCNc1cc(NC2CCC(O)CC2)nc(Nc2ccc3c(ccn3Cc3ccccc3)c2)n1 (centres undefined),–,-33.1% (inactive)
O=C(CCCCCCNC(=O)c1cnc(N(c2ccccc2)c2ccccc2)nc1)NO,–,-9.53% (inactive)
O=C1c2c(O)cc(O)cc2OC(c2ccc(O)c(O)c2)C1O (centres undefined),–,2.25% (inactive)
COc1cc(C(=O)N2CCC(N3CCN(C)CC3)CC2)ccc1Nc1ncc2c(n1)N(C)c1ccccc1C(=O)N2C,–,-29.3% (inactive)
CCc1ccc(OCc2ccccc2C(=O)Nc2ccc3nc(C)cc(N)c3c2)cc1,12.2 µM (active),–
CN(C(Cc1ccc(OS(=O)(=O)c2cccc3cnccc23)cc1)C(=O)N1CCN(c2ccccc2)CC1)S(=O)(=O)c1cccc2cnccc12 (centres undefined),13.7 µM (active),–
O=C(CCCCCCC(=O)Nc1cccnc1)NO,–,-6.85% (inactive)
COc1cc2c(cc1-c1c(C)noc1C)ncc1[nH]c(=O)n([C@H](C)c3ccccn3)c12,13.7 µM (active),–
CC=C(C)C(=O)O[C@H]1C(C)=C[C@]23C(=O)[C@@H](C=C(CO)[C@@H](O)[C@]12O)[C@H]1[C@@H](C[C@H]3C)C1(C)C,–,17.4% (inactive)
COc1ccc(Nc2cc(-c3cnc(N)nc3)nc(N3CCOCC3)n2)cn1,12.2 µM (active),–
